An excerpt weighted towards active compounds, which were near 19% of everything screened.
HT1080 IDH1KD tx = kills HT-1080 cells with IDH1 knockdown | HT-1080 IDH1 knockdown viability, ATP luminescence, 48 h | Potency, µM (highest dose often 46.1 µM), inactives show top-dose activity, negative = toxicity, actives largely listed as cytotoxic | 360,000 compounds, 2% hits | AID 686971;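 also: potency is read from the fitted curve at half-maximal effect; 0% = DMSO wells and -100% = cell-free medium wells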
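Luminescent ATP read-out (CellTiter-Glo, 10 min at room temperature) after 48 h compound exposure at 37 °C gave viability of IDH1-knockdown HT-1080 cells. Activity was normalised to DMSO and cell-free wells, then fitted as concentration-response curves.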
ELG1 DNA repair = inhibitors of ELG1-dependent DNA repair in HEK293T cells. HEK293T ELG1-luciferase reporter, luminescence, 16 h; DNA damage induced by 5-fluorouridine. Potency, µM (top dose mostly 46.1 µM), for inactives: at the highest dose activity change, negative = inhibition, usual class: inhibitors. 330,000 compounds, 2.3% hits; also: potency is read from the fitted curve at half-maximal effect; nearly all actives have a fitted effect of over 55% in size
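In this reporter screen, reduction of luminescence relative to DMSO vehicle indicated activity. Compounds and 5-fluorouridine were added together to 2,000 cells per well, incubated for 16 hr at 37 °C, then developed with ONE-Glo.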
DT40 TDP1 CPT = growth inhibition of DT40 Tdp1-/-;hTDP1 cells with camptothecin (screen for TDP1 inhibitors); chicken DT40 Tdp1-/-;hTDP1 cells + 20 nM CPT, ATP luminescence, 48 h; Potency, µM (highest dose often 46.2 µM), inactives show at the top dose activity change, negative = growth inhibition, most hits filed as inhibitors; AID 686979; 420,000 compounds, 12% hits; also: potency is read from the fitted curve at half-maximal effect; nearly all actives have a fitted effect of over 55% in size
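Chicken DT40 Tdp1-/- cells complemented with human TDP1, 400 cells/well, exposed to compounds plus 20 nM camptothecin for at least 48 h at 37 C; viability read as ATP content by CellTiter-Glo luminescence.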
HT1080NT lethal = kills 2HG-producing HT-1080-NT fibrosarcoma cells | Potency, µM (series often up to 46.1 µM), without a hit: at the top dose activity, negative = less viability, hits mostly cytotoxic | AID 686970 | 360,000 compounds, 1.6% hits | HT-1080-NT fibrosarcoma viability, CellTiter-Glo ATP luminescence, 48 h;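 also: NT is the 2HG producing partner of a matched IDH1 knockdown line; potency is read from the fitted curve at half-maximal effect; 0% = DMSO-treated cells and -100% = media-only wells without cells; nearly all actives have a fitted effect of over 55% in size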
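750 cells/well, RPMI + 5% FBS; 2 h settle, compound pin-transfer, 48 h at 37 degrees C. CellTiter-Glo 10 min RT, luminescence. Normalized to DMSO and media-only wells.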
TDP1 cell noCPT = qHTS for Inhibitors of human tyrosyl-DNA phosphodiesterase 1 (TDP1): qHTS in cells in absence of CPT. DT40 Tdp1-/- hTDP1 cells, no CPT, ATP luminescence, 48 h. Potency, µM (series often up to 46.2 µM), without a hit: top-dose activity change, negative = growth inhibition, hits mostly inhibitors. 420,000 compounds, 15% hits. AID 686978, 2013; also: potency is read from the fitted curve at half-maximal effect; nearly all actives have a fitted effect of over 55% in size
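Growth of hTDP1-complemented DT40 Tdp1-knockout cells is measured by ATP luminescence after at least 48 hr compound exposure at 37 °C, with DMSO substituting for the 20 nM CPT used in the parallel screen.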
IL-1B inflam inh = inhibitors of inflammasome signaling (IL-1 beta secretion); activity change, % at 57.5 µM; THP-1 LPS/ATP IL-1B secretion, AlphaLISA, 16 h; stronger effect = lower value; 360,000 compounds, 4.7% hits; in the data active = activity change below about -50%; inconclusive = mostly about -30% to -49%
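THP-1 cells pretreated 1 hr with compounds (up to 57.5 uM final), then stimulated with LPS (250 ng/mL final) plus ATP (1.25 mM final); secreted IL-1B measured by AlphaLISA after 16 hr, decreased signal indicating inhibition.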
* marks the source's active call; other numbers are inactive results; ? = inconclusive; · = not tested or not shown. Unless noted, calls follow the shape of the dose curve; as a rule, active = well fitted curve in the direction sought with a large enough effect; inconclusive = small, poorly fitted or top-dose-only effect, or another doubt; inactive = no such curve, though single readings can be large; an effect the other way counts as inactive or inconclusive. Unless noted, % is scaled to controls: 0 for no effect and ±100 for the full control effect.

SMILES	HT1080 IDH1KD tx	ELG1 DNA repair	DT40 TDP1 CPT	HT1080NT lethal	TDP1 cell noCPT	IL-1B inflam inh
Cc1ccc(CNc2ccc(-c3nc(-c4ccco4)no3)cc2[N+](=O)[O-])cc1	·	·	-27%	·	-15%	·
CN(c1ccccc1)S(=O)(=O)c1cccc(C(=O)NCc2ccccc2CN2CCCC2)c1	?	0%	?	?	?	-7
Cc1oc(-c2ccc3c(c2)OCCO3)cc1C(=O)O	?	1.6µM*	?	?	?	2
COc1cc(Nc2ncc3c(n2)CCN(Cc2ccc(OC(C)C)c(OC)c2)C3)cc(OC)c1	·	·	16µM*	·	13µM*	·
O=C(O)Cc1ccc(OCc2ccc(Cl)nc2)cc1	8%	?	20%	11%	-2%	16
Cc1ccc(NC(=O)c2sc(Cl)nc2-c2ccccc2)cc1C	0%	-8%	?	-7%	18µM*	16
CCC(=O)Nc1cccc(C(=O)OCc2cccc([N+](=O)[O-])c2)c1	-1%	-15%	-7%	-3%	-4%	-10
CC1(C)CCC[C@]2(C)[C@H]3Cc4cc(O)ccc4O[C@]3(C)CC[C@@H]12	?	19%	18µM*	?	?	38
COc1cccc(/C=N/NC(=O)c2cc3c(OC)ccc(OC)c3[nH]2)c1O	26µM*	3.7µM*	6.5µM*	?	4.1µM*	80
Cc1ccc(-c2cc(C(=O)N/N=C\c3cnn(C)c3C)c3ccccc3n2)cc1C	-25%	-17%	12µM*	-22%	10µM*	-10
COCCCn1c(=O)c2sccc2n2c(CCCC(=O)Nc3cccc(OC)c3)nnc12	·	·	-28%	·	?	·
CCNNC(=O)C(O)(c1cccc(C)c1)c1cccc(C)c1	23%	1%	-19%	18%	-23%	-3
COc1cccc(C2=NOC(C(=O)Nc3cccc(C(C)=O)c3)C2)c1OC (stereo not drawn)	-3%	?	?	1%	?	-16
O=C(Nc1ccc(Br)cc1F)c1cc(S(=O)(=O)NC2CCCCC2)ccc1F	·	·	23µM*	·	21µM*	·
Cc1cccc(N2CC(C(=O)Nc3ccc(S(=O)(=O)N4CCOCC4)cc3)CC2=O)c1C (stereo not drawn)	2%	-1%	-22%	-2%	2%	9
CCS(=O)(=O)c1ccc(C(=O)NC2CC2)c(Cl)c1Cl	-2%	2%	-7%	17%	-7%	0
COc1cccc(C=NNC(=O)c2ccncc2)c1O	1.5µM*	·	0.92µM*	?	0.18µM*	185
Cc1c(CN(C)C(=O)CSc2nc(-c3ccco3)cc(C(F)(F)F)n2)cnn1C	-1%	?	?	10%	-13%	-12
COC(=O)C(C#N)(CCC(=O)c1ccccc1)CCC(=O)c1ccccc1	23%	·	-2%	16%	-15%	53
O=C(N=C1SCC(=O)N1c1ccccc1Cl)c1ccccc1	9%	?	-10%	10%	-16%	0
CCCCCCCCCCCCCC[N+](C)(C)Cc1ccccc1	·	·	1.2µM*	·	1.1µM*	·
CCn1cc(Cl)c(C(=O)Nc2nccs2)n1	17%	?	-17%	13%	10%	27

Screens (PubChem)
